GBA activity = Glucocerebrosidase. 1.1% of 48,000 active. AID 360, 2006. Potency, µM. purified enzyme, resorufin glucoside fluorescence (screen aimed at inhibitors), 20 min; in the data active means potency below about 15 µM; inconclusive means mostly about 16 µM to 33 µM;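 further: the screen sought inhibitors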
Target sequence (P04062 whole entry, looked up): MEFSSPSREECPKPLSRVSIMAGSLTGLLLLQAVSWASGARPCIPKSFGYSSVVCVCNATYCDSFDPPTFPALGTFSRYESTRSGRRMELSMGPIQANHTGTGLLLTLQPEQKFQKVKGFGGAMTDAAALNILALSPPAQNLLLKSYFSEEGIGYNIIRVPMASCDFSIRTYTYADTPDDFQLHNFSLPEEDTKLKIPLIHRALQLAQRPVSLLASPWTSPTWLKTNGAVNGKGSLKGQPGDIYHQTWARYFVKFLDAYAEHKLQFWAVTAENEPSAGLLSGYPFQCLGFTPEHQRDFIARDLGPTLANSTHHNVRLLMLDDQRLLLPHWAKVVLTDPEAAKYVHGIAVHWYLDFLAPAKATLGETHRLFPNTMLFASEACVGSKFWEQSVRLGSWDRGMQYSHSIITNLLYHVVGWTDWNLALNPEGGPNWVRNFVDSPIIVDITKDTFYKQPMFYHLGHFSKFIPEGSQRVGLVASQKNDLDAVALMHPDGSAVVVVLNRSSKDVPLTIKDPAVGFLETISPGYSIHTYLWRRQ
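Normal human glucocerebrosidase (0.2 nM final) was assayed with resorufin β-D-glucopyranoside (30 uM final) in 50mM citric acid/KH2PO4, 10mM sodium taurocholate, 0.01% tween-20, pH 5.9. Compounds were titrated; fluorescence (Ex 548, Em 600) read after 20 min at RT.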
FLuc inh = qHTS Assay for Inhibitors of Firefly Luciferase | Luciferin 4-monooxygenase (Photinus pyralis), P08659 | purified firefly luciferase, luminescence, 8 min | Potency, µM (top dose mostly 57.1 µM), actives largely listed as inhibitors | 2.2% of 72,000 active; active means well fitted inhibition curve with a large enough effect; inconclusive means small, poorly fitted or top-dose-only effect; further: nearly all actives have a fitted effect of over 40% in size
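Firefly luciferase (PKLight detection mix) with 10 uM ATP in pH 7.2 imidazole buffer (KCl, MgCl2, Tween 20, BSA). Compounds tested across a concentration series (qHTS). Luminescence read after 8 min at ambient temperature.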
PK Bst = Pyruvate Kinase; AID 361, 2006; Potency, µM; purified pyruvate kinase, luminescence ATP production; ribose 5-phosphate activator present at AC10; 1.2% of 51,000 active; in the data active means potency below about 11 µM; inconclusive means mostly about 12 µM to 25 µM;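 the screen sought inhibitors and activators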
Numbers stand for hits; – = inactive; ? = inconclusive; · = no result shown; [ ] = dose if it differs, or a comment. Compounds with a hit are over-represented: about 3.4% of the library has one in this group of screens.

SMILES	GBA activity	FLuc inh	PK Bst
O=C(O)NCc1ccccc1 (tested in a mixture with another compound)	·	–[11.4 µM]	·
COc1ccc(N(CC(=O)NC2CCCCCC2)S(=O)(=O)c2c(C)nn(C)c2C)cc1	–	–	–
c1ccc(Nc2nc(-c3cccnc3)nc3ccccc23)cc1	·	–[2.29 µM]	·
O=C(Nc1ccc2c(c1)OCCO2)NC1CCCCC1	·	7.9µM	·
Cc1ccc2c(c1)cc(C)c1nnc(SCC(=O)NCc3ccco3)n12	–	–	4.16
Nc1nc(Nc2ccccc2)nc2ccccc12	?	6.3µM	5.5
NC(=O)c1ncn([C@@H]2O[C@@H](CO)[C@@H](O)[C@H]2O)n1	·	–	·
COc1ccc(NC(=O)N2CCCC3(CCN(S(=O)(=O)c4ccccc4)CC3)C2)cc1	·	–[11.4 µM]	·
COc1cccc(-c2cc(C(=O)NC3CCCC3)no2)c1	·	15.8µM	–
O=C1OC(Nc2nccs2)c2ccccc21 (configuration not stated)	–	–	–
Cc1cc(C(=O)CSc2nc3ccccc3o2)c(C)n1C1CC1	13.5	–	–
CCN1C(=O)[C@H]2[C@H]3[C@H](O)[C@H](O)C/C(=N/OCC(C)C)[C@@H]3CC[C@@H]2C1=O	·	–[11.4 µM]	·
Cc1ccccc1N1C(=O)c2cc(S(N)(=O)=O)c(Cl)cc2N[C@H]1C	·	–	·
CCc1cc2cc(C(=O)Nc3ccccc3F)sc2s1	–	5µM	–
CC(=O)Nc1ccc(SCC(=O)c2cc(C)n(Cc3cccs3)c2C)cc1	–	–	–
O=C(CSc1ccc(-c2ccc(F)cc2)nn1)N1CCCCC1	–	–	–
CCn1nc(C(=O)OCC(=O)c2ccc3c(c2)OCCO3)c2ccccc2c1=O	–	13µM	?
COc1cccc(-c2cc(C(=O)Nc3ccccc3SC)no2)c1	–	20µM	·
COc1ccccc1-c1ccc2ncnc(N3CCN(C)CC3)c2c1	·	–[2.29 µM]	·
CC(=O)c1c(C)[nH]c(C(=O)Nc2ccc3c(c2)OCCO3)c1C	–	12.6µM	–
CN1CCN(c2ncc3nc(CCc4ccccc4)c(=O)n(Cc4ccc(F)cc4)c3n2)CC1	·	–[11.4 µM]	·
C=CCn1c(C)cc(C(=O)CSc2nc3ccccc3o2)c1C	–	15.8µM	–
Cc1cc([N+](=O)[O-])c(C)c(Br)c1C	·	–[11.4 µM]	·
CS(=O)(=O)N1CCC2(CCN(C(c3ccccc3)c3ccccc3)CC2)CC1	·	–[11.4 µM]	·
FC(F)Sc1nnc(-c2cccs2)n1-c1ccccc1	–	–	–
SMILES	GBA activity	FLuc inh	PK Bst
N#Cc1cccc(NC(=O)N2CC3(CCN(C(=O)c4ccco4)CC3)C2)c1	·	–[11.4 µM]	·
Cc1cc2sc(C)[n+](CCCOS(=O)(=O)O)c2cc1C	·	–[11.4 µM]	·
CCc1cc2cc(C(=O)N3CCN(Cc4ccccc4)CC3)sc2s1	·	–	·
Cn1c(NCc2c[nH]c3ccccc23)nc2ccccc21	–	25µM	·
CCN(CC)COC(=S)S	·	–[11.4 µM]	·
c1cncc(-c2cncnc2NCc2cccs2)c1	·	–[2.29 µM]	·
Cc1nc(N2CCc3ccccc3C2)[nH]c(=O)c1CCC(C)C	5.28	–	–
COc1ccc2c(c1)Cc1sc(NC(C)=O)nc1-2	–	12.6µM	?
COc1ccc(-c2ccc(SCC(=O)N3CCOCC3)nn2)cc1	–	13µM	–
Cc1noc(/C=C/N(C)C)c1S(=O)(=O)N1CCCC(C(=O)NCc2ccc(F)cc2)C1 (configuration not stated)	·	–	·
CN1C(=O)NC(c2ccccc2)C2=C1CN(c1cccc(C(F)(F)F)c1)C2=O (configuration not stated)	·	–	–
CC(=O)N[C@H](Cc1ccc(O)cc1)C(=O)O	·	–[11.4 µM]	·
COc1ccc(C(=O)N2CCC3(CC2)CN(c2ncccn2)C3)cc1	·	–[11.4 µM]	·
Clc1ccccc1-c1cc(NCc2ccccc2)ncn1	·	–[2.29 µM]	·
O=[N+]([O-])c1ccc(S(=O)(=O)Cc2ccccc2)c2nonc12	·	–[11.4 µM]	·
CCCn1c(C(O)c2ccc3c(c2)OCO3)nc2ccccc21 (configuration not stated)	–	–	–
COc1ccc(-c2cc(C(=O)Nc3ccccc3SC)no2)cc1OC	–	–	–
CCOC(=O)c1cc(=O)n2[nH]c(-c3ccc(C)cc3)cc2n1	–	–	–
Cc1noc(/C=C/N(C)C)c1S(=O)(=O)N1CCCC(C(=O)NCc2ccc(Cl)cc2)C1 (configuration not stated)	14	–	–
CS(=O)(=O)N1CCC2(CC1)CN(Cc1ccc(C#N)cc1)C2	·	–[11.4 µM]	·
CS(=O)(=O)Nc1ccccc1C(=O)Nc1ccc2c(c1)OCCO2	–	?	–
COc1ccccc1OCc1nc2ccccc2[nH]1	–	?	·
Cc1nc(N2CCOCC2)[nH]c(=O)c1CCC(C)C	–	–	–
COc1cccc(-c2cc(C(=O)Nc3cccc(O)c3)no2)c1	14.6	3.16µM	5.63
COc1ccc(N2C(=O)CC(Sc3nnc(-c4ccccc4)o3)C2=O)cc1 (configuration not stated)	·	–	·
Cc1cc2nc(-c3ccc(SCC(=O)N4CCOCC4)nc3)[nH]c2cc1C	–	2.5µM	2.1
COc1ccc(-c2cc(=O)c3c(O)cc(O)cc3o2)cc1	·	10µM	·
C[C@@H](C(=O)O)c1ccc(C[C@@H]2CCCC2=O)cc1	·	–	·
Cn1c(/N=C/c2ccc3c(c2)OCO3)nc2ccccc21	·	2.5µM	·

High-throughput results from PubChem BioAssay.
